High-throughput results (PubChem BioAssay)
Spn PMK inh = inhibitors of Streptococcus pneumoniae phosphomevalonate kinase. purified PMK, PK/LDH-coupled NADH absorbance 340 nm. inhibition, % at 10 µM. hit rate 0.49% among 65,000. AID 539;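 active = top-ranked compounds by inhibition in the single 10 µM screen, taking a fixed number of the strongest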;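 also: 0% = full reaction with DMSO carrier and 100% = background rate without enzyme reaction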
Autofluor 339 = intrinsic fluorescence of library compounds, ex339/em460 – biochemical, MLSMR library, data from DPM-DC assay, artefact control, profiling panel | compound autofluorescence, ex339/em460 nm, NADH buffer; stronger effect = higher value; 1 = no-compound wells, NADH background | fluorescence fold increase at 10 µM | hit rate 5.5% among 65,000 | AID 709;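 active = at 10 µM, mean starting fluorescence two-fold or more over control wells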;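 also: signal is the first read of a kinetic run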
MK inhibit = blocks S. pneumoniae mevalonate kinase; hit rate 0.48% among 65,000; purified MK, PK/LDH-coupled NADH absorbance 340 nm; AID 555; inhibition, % at 10 µM;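 active = ranked among the strongest by inhibition in the single 10 µM screen, a fixed top-ranked set picked for dose follow-up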
NADH enzymes = inhibitors of enzymes used to reach an NAD/NADH endpoint | coupled PK/LDH NADH assays, four targets | IC50, µM (highest dose often 10 µM), for inactives: at the highest dose inhibition | AID 774 | hit rate 0.02% among 65,000;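 active = single-dose screening hits from any of four coupled enzyme assays that gave an IC50 when retested across doses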;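 also: the DPM-DC format reads NADH fluorescence rather than 340 nm absorbance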
DPM-DC inhibit = S. pneumoniae DPM-DC inhibition. AID 556. calls only at 10 µM. hit rate 0.49% among 65,000. purified DPM-DC, PK/LDH coupled NADH fluorescence;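 active = the 320 compounds with the highest percent inhibition in the single-dose primary screen, excluding strongly autofluorescent ones, cut at about 32% in these data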;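 also: kinetic rate of NADH fluorescence loss reporting ADP formed by the decarboxylase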
Abs 340nm = compounds absorbing at 340 nm. AID 708. compound absorbance at 340 nm, fold over control. fold change at 10 µM. 65,000 tested, under 10 active;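 active = at 10 µM dose, initial 340 nm absorbance at least 2 fold that of control wells; inactive = change under 2 fold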;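 also: initial absorbance extrapolated from kinetic A340 decline of NADH oxidation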
* = called active by the depositor. Rows were chosen to be rich in hits. Some 6.5% of all compounds tested hit in one or more screens of this group.

Screening Cc1cc(C)n(-c2ccc(C(=O)OCC(=O)c3ccc(Br)s3)cc2)n1 returned Spn PMK inh 19.0, Autofluor 339 1.08, MK inhibit 3.0, NADH enzymes 7.0%, DPM-DC inhibit inactive and Abs 340nm 1.01.
Screening c1coc(C2Nc3cccc4cccc(c34)N2)c1 returned Spn PMK inh 12.0, Autofluor 339 3.83*, MK inhibit 12.0, NADH enzymes 12.0% and Abs 340nm 1.08.
Screening CC1=C(C#N)C(c2cccnc2)C2=C(CC(C)(C)CC2=O)N1 (stereo not given) returned Spn PMK inh 14.0, Autofluor 339 2.08*, MK inhibit 7.0, NADH enzymes 11.0% and Abs 340nm 1.08.
`COc1ccccc1CNC(=O)COc1ccccc1OC` gave Spn PMK inh 3.0, Autofluor 339 1.1, MK inhibit 6.0, NADH enzymes 4.0%, DPM-DC inhibit inactive and Abs 340nm 1.
For COc1ccc(-n2c(Cc3cccn3C)nnc2SCC(=O)NCCc2ccccc2)cc1 the results were Spn PMK inh 6.0, Autofluor 339 1.06, MK inhibit 2.0, NADH enzymes 3.0%, DPM-DC inhibit inactive and Abs 340nm 1.
For CCOC(=O)c1[nH]c2cc(OC)c(OC)cc2c1NC(=O)CN1CCN(C)CC1 the results were Spn PMK inh 0.0, Autofluor 339 3.59*, MK inhibit 7.0, NADH enzymes 4.0% and Abs 340nm 1.14.
Cc1cccc(OCCCc2c(C)n[nH]c2C)c1 was read as Spn PMK inh 26.0*, Autofluor 339 1.06, MK inhibit 11.0, NADH enzymes 4.0%, DPM-DC inhibit inactive and Abs 340nm 1.
`CCCOC(=O)CCc1n[nH]c(=O)[nH]c1=O` gave Spn PMK inh 2.0, Autofluor 339 1.09, MK inhibit 5.0, NADH enzymes 2.0%, DPM-DC inhibit inactive and Abs 340nm 0.98.
CCOC(=O)c1c(NC(=O)c2cccs2)sc2c1CCC2 was read as Spn PMK inh 0.0, Autofluor 339 2.28*, MK inhibit 2.0, NADH enzymes 1.0% and Abs 340nm 1.05.
CCOc1ccccc1-n1c(SCC(=O)Nc2ccc(CC)cc2)nc2n[nH]c(C)c2c1=N was read as Spn PMK inh 25.0*, Autofluor 339 4.92*, MK inhibit 0.0, NADH enzymes 13.0% and Abs 340nm 1.09.
`O=c1n(Cc2ccccc2)c2cc(Cl)cnc2n1Cc1ccccc1` gave Spn PMK inh 0.0, Autofluor 339 2.81*, MK inhibit 6.0, NADH enzymes 4.0%, DPM-DC inhibit inactive and Abs 340nm 1.02.
Screening O=C(Cn1ccc2ccccc2c1=O)NCCC(=O)NC1CCN(Cc2ccccc2)CC1 returned Spn PMK inh 17.0, Autofluor 339 1.14, MK inhibit 0.0, NADH enzymes 3.0%, DPM-DC inhibit inactive and Abs 340nm 1.03.
`CCOC(=O)C1CCCN(S(=O)(=O)c2cccc3cccnc23)C1` (stereo not given) gave Spn PMK inh 6.0, Autofluor 339 1.11, MK inhibit 4.0, NADH enzymes 3.0%, DPM-DC inhibit inactive and Abs 340nm 1.02.
Screening CCN(CC)S(=O)(=O)c1ccc2oc(C(=O)Nc3ccc(OC)cc3OC)c(C)c2c1 returned Spn PMK inh 9.0, Autofluor 339 1.16, MK inhibit 0.0, NADH enzymes 12.0%, DPM-DC inhibit inactive and Abs 340nm 1.
For CC(=O)c1cccc(-n2nnnc2SCC(=O)Nc2cccc(NC(=O)c3ccco3)c2)c1 the results were Spn PMK inh 5.0, Autofluor 339 1.05, MK inhibit 0.0, NADH enzymes 2.0%, DPM-DC inhibit inactive and Abs 340nm 1.07.
Screening CCCCOc1ccc(OCCCC)c2c1NC1(N2)C(=O)N(C(C)=O)c2ccccc21 returned Spn PMK inh 10.0, Autofluor 339 1.07, MK inhibit 0.0, NADH enzymes 3.0%, DPM-DC inhibit inactive and Abs 340nm 1.05.
COc1ccccc1-c1coc2c(CN3CCN(C)CC3)c(O)ccc2c1=O was read as Spn PMK inh 0.0, Autofluor 339 2.16*, MK inhibit 5.0, NADH enzymes 3.0% and Abs 340nm 1.1.
`Cc1cc(N2CCOCC2)nc2ccc(NC(=O)C3CCC(C)CC3)cc12` (stereo not given) gave Spn PMK inh 3.0, Autofluor 339 2.32*, MK inhibit 1.0, NADH enzymes 1.0% and Abs 340nm 1.03.
`CCCc1cc(N2CCN(c3ccccn3)CC2)n2nc(C)c(-c3ccccc3)c2n1` gave Spn PMK inh 0.0, Autofluor 339 2.84*, MK inhibit 9.0, NADH enzymes 6.0%, DPM-DC inhibit inactive and Abs 340nm 1.
`CC(C)Cc1nc2oc3c(NCC4CCCO4)ncnc3c2c2c1CCC2` (stereo not given) gave Spn PMK inh 11.0, Autofluor 339 2.6*, MK inhibit 8.0, NADH enzymes 15.0%, DPM-DC inhibit inactive and Abs 340nm 1.
N#CCCCSC1=C(C#N)C(c2ccccc2Cl)CC(=O)N1 (stereo not given) was read as Spn PMK inh 8.0, Autofluor 339 1.09, MK inhibit 4.0, NADH enzymes 4.0%, DPM-DC inhibit inactive and Abs 340nm 1.02.
Screening O=C(Nc1nc(-c2cc3ccccc3oc2=O)cs1)c1ccco1 returned Spn PMK inh 0.0, Autofluor 339 2.1*, MK inhibit 0.0, NADH enzymes 0.0% and Abs 340nm 1.14.
For O=C(Cc1ccccc1)Nc1ccc2oc(-c3ccncc3)nc2c1 the results were Spn PMK inh 2.0, Autofluor 339 3.86*, MK inhibit 8.0, NADH enzymes 5.0% and Abs 340nm 1.07.
`CC(=O)c1cc2c(cc1NC(=O)Nc1cccc(Cl)c1)OCCO2` gave Spn PMK inh 0.0, Autofluor 339 2.58*, MK inhibit 6.0, NADH enzymes 6.0%, DPM-DC inhibit inactive and Abs 340nm 1.04.
Cc1ccc2cc(C#N)c(SCC(=O)NCc3ccco3)nc2c1 was read as Spn PMK inh 10.0, Autofluor 339 1.21, MK inhibit 5.0, NADH enzymes 5.0%, DPM-DC inhibit inactive and Abs 340nm 1.01.
For CCOC(=O)c1ccc2[nH]c(C)cc(=O)c2c1 the results were Spn PMK inh 2.0, Autofluor 339 2.08*, MK inhibit 5.0, NADH enzymes 4.0% and Abs 340nm 1.07.
Screening CCN(Cc1cc2cc(OC)ccc2[nH]c1=O)C(=O)Cc1ccc(OC)cc1 returned Spn PMK inh 3.0, Autofluor 339 2.42*, MK inhibit 6.0, NADH enzymes 1.0%, DPM-DC inhibit inactive and Abs 340nm 1.04.
`CCOc1ccc(N(Cc2cc3cc(OC)ccc3[nH]c2=O)S(C)(=O)=O)cc1` gave Spn PMK inh 5.0, Autofluor 339 2.82*, MK inhibit 4.0, NADH enzymes 12.0%, DPM-DC inhibit inactive and Abs 340nm 1.02.
